This is a sample that favours compounds with a hit; in the whole collection about 2.4% have one here.
D2 antagonist: D2 dopamine receptor (human) antagonism; AID 485344; 340,000 tested, 2% active; inhibition, % at 10 µM; P14416; HEK293 TREx D2 cells, calcium flux, dopamine EC80; in the data active = inhibition above about 30%; inactive = below that, where a call was filed; also: 0% is about no effect
Target sequence (P14416 whole entry, looked up): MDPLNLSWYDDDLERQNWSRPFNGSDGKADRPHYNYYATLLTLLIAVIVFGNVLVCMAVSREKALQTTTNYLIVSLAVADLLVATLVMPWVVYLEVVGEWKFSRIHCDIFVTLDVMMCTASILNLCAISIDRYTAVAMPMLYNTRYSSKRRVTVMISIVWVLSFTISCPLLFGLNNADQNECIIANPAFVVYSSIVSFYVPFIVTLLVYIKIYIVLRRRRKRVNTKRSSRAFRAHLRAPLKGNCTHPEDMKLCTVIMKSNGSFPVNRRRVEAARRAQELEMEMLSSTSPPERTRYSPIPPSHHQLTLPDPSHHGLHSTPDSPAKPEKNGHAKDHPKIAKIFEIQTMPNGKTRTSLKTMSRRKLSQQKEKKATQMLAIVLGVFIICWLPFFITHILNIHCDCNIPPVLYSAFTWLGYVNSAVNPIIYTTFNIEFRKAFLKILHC
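Tetracycline-induced HEK293 TREx cells expressing D2 receptor forced-coupled to calcium signalling, loaded with no-wash calcium dye. Compounds added and calcium flux read 180 s, then dopamine added at EC80 and read a further 180 s.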
D2 ag-1: D2 dopamine receptor (human) agonism | activation, % at 2 µM | 340,000 tested, 0.53% active | HEK293 T-REx D2 cells, calcium flux agonist mode | P14416 | AID 485358;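 active = activation over 3 SD above normal in the single-dose calcium agonist read, cut at about 30% in these data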; also: 0% is about no effect
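In this primary screen, compounds producing a positive calcium signal within 180 s of addition to tetracycline-induced, force-coupled HEK293 Trex D2 cells are flagged; cells are dye-loaded with a no-wash calcium kit beforehand.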
D2 PAM-1: human D2 receptor positive allosteric modulation. P14416. DiscoveRx D2 beta-arrestin cells, luminescence, 90 min; 100% = 57 uM dopamine signal. potentiation, % (test concentration not listed). 360,000 tested, 0.23% active. AID 624464; in the data active = potentiation above about 50%; inconclusive = mostly about 30% to 49%
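D2 cells co-treated with compound plus 50 nM dopamine (EC20) for 90 min at 37 deg C to detect potentiation. Beta-arrestin recruitment was read as enzyme-fragment luminescence after 1 h at ambient temperature. Full response was set by 57 uM dopamine.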
D2 ag-2: human D2 receptor agonism in beta-arrestin assay; P14416; DiscoveRx PathHunter D2 beta-arrestin, luminescence, 90 min; 100% = 57 uM dopamine signal; activation, % (concentration not given with the values); 360,000 tested, 0.084% active; in the data active = activation above about 40%; inconclusive = between about 15% and that limit
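Agonist mode: compounds alone added to overnight-plated D2 PathHunter cells for 90 min at 37 C, with 57 uM final dopamine (EC100) defining full response. Beta-arrestin recruitment detected by chemiluminescent reagent, read after 1 h at ambient temperature.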
D2 PAM-2: positive allosteric modulators of human D2 dopamine receptor; HEK293 T-REx D2, calcium flux, EC20 dopamine potentiation; potentiation, % at 10 µM; 340,000 tested, 0.34% active;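 active = potentiation over 3 SD above the plate norm, cut at about 30% in these data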; also: 0% is about no effect
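Tetracycline-induced HEK293 T-REx cells force-coupled to calcium signalling expressed D2; compounds were pin-added after a 10 s baseline, read kinetically 180 s, then an EC20 dopamine challenge followed with a further 180 s calcium read.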
D3 ag: D3 receptor agonism confirmed, beta-arrestin readout; DiscoveRx D3 beta-arrestin cells, luminescence, 90 min; Potency, µM (highest dose often 76.9 µM), inactives show at the highest dose activation, hits mostly activators; 2,300 tested, 4% active; AID 720506; shares compounds with D2 ag-1;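 also: potency is read from the fitted curve at half-maximal effect; 100% = dopamine control response; nearly all actives have a fitted effect of over 70% in size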
D2 ag-3: D2 receptor agonism, beta-arrestin counterscreen. AID 720507. shares compounds with D2 ag-1. 2,300 tested, 5.9% active. DiscoveRx PathHunter D2 beta-arrestin, luminescence, 90 min; response scale: percent relative to full dopamine signal. Potency, µM (top dose mostly 76.9 µM), for the others: at the highest dose activation, most hits filed as activators; also: potency is read from the fitted curve at half-maximal effect; % of control where 0% means no effect; nearly all actives have a fitted effect of over 70% in size
Active calls of the source: *; ? = inconclusive; nt = no result shown. Unless noted, calls follow the shape of the dose curve; as a rule, active = well fitted activation curve with a large enough effect; inconclusive = small, poorly fitted or top-dose-only effect; inactive = flat fitted curve, though single readings scatter.

SMILES | D2 antagonist | D2 ag-1 | D2 PAM-1 | D2 ag-2 | D2 PAM-2 | D3 ag | D2 ag-3
CCc1ccc(CN2CCCC(CCC(=O)N3CCN(c4ccccn4)CC3)C2)o1 (stereo not drawn) | -22 | 25 | -20 | 1 | -17 | -15% | -1%
CCSC1=N/C(=C\c2ccc3c(c2)OCO3)C(=O)S1 | 30* | 1 | 6 | 1 | -5 | 7% | -1%
O=C(O)C1CCCCC1C(=O)N1CC=C(c2ccccc2)CC1 (stereo not drawn) | -1 | 34* | -16 | ? | -12 | -13% | 6%
COc1ccc2c(c1)[nH]c1c(=O)n(Cc3ccco3)cnc12 | 1 | 32* | -4 | -3 | -18 | -7% | -3%
COc1ccc(N2CCN(C(=O)c3ccc4c(c3)CC(c3ccccc3)OC4=O)CC2)cc1 (stereo not drawn) | -15 | 1 | -32 | 0 | 6 | nt | nt
Cc1ccc(C(=O)NCCc2ccc(S(N)(=O)=O)cc2)cc1[N+](=O)[O-] | 17 | 29 | -1 | -5 | -22 | -19% | -5%
COc1ccc(NC(=O)c2ccc(S(=O)(=O)N3CCCCCC3)cc2)c(OC)c1 | -8 | -1 | -3 | 2 | 6 | nt | nt
CN(Cc1ccccc1Br)C(=O)CSc1nnnn1C1CC1 | nt | nt | 3 | -2 | nt | nt | nt
COc1ccccc1N1CCN(CC(=O)Nc2nc(C)c(C(=O)N(C)C)s2)CC1 | 12 | 0 | -19 | 3 | -6 | -7% | -5%
COc1ccc(NC(=O)CSc2nc3ccccc3n2CC(=O)N2CCCC(C)C2)cc1 (stereo not drawn) | nt | 0 | nt | nt | 2 | nt | nt
COc1ccc(NC(=S)NCCc2ccccc2)c(C)c1 | 1 | -1 | 3 | -2 | -3 | nt | nt
COc1ccccc1N1CCN(CC(C)N(C(=O)C2CCCCC2)c2ccccn2)CC1 (stereo not drawn) | 82* | 40* | -13 | -1 | -23 | -21% | -2%
Cc1cc(Cn2nc(-c3ccccc3C)cc2C(=O)O)on1 | -1 | -1 | -8 | -2 | -6 | -8% | -3%
COc1cc(C)c(NC(=O)C(=S)NCCc2ccccc2)cc1C | -11 | 5 | 1 | 1 | 9 | 10% | 24%
COc1cccc(-c2c(C(=O)N/N=C/c3cccs3)nnn2-c2nonc2N)c1 | 21 | 3 | -4 | -7 | 23 | -13% | -5%
CC(C)C(=O)Nc1sc2c(c1C(N)=O)CCN(Cc1ccccc1)C2 | 26 | 3 | -12 | -7 | -18 | nt | nt
COc1ccc(NC(=O)Nc2sc3nc4n(c(=O)c3c2C)CCC(C)CC4)cc1OC (stereo not drawn) | nt | -1 | nt | nt | -2 | nt | nt
NC(=NC(=O)c1ccc(Cl)cc1)N1N=CCC1c1ccccc1 (stereo not drawn) | 23 | 50* | 2 | -4 | -6 | -2% | 5%
CC(=O)NC(c1cc(Cl)c2cccnc2c1O)C1CC1 (stereo not drawn) | -17 | -1 | nt | nt | 3 | -31% | -6%
COc1ccc(OCC(O)CN2CCN(c3ccccc3)CC2)cc1 (stereo not drawn) | -4 | 89* | -25 | ? | -22 | ? | ?
CCC1CCCN1Cn1cnc2c([nH]c3ccccc32)c1=O (stereo not drawn) | -8 | -1 | -12 | -2 | 1 | nt | nt
Nc1c(C(=O)N2CCOCC2)sc2nc3c(cc12)CCC3 | 8 | -1 | -1 | 1 | 5 | nt | nt
CC1(c2ccccc2)NC(=O)N(CC(=O)Nc2ccc(S(=O)(=O)Nc3ncccn3)cc2)C1=O (stereo not drawn) | 50* | 53* | 8 | 2 | -12 | -2% | -2%
CCc1ccccc1NC(=O)c1cc(-c2cccc(O)c2)on1 | nt | nt | 3 | -2 | nt | -8% | -1%
Nc1nonc1-n1nnc(C(=O)N/N=C/c2ccc(Br)cc2)c1-c1ccc2c(c1)OCO2 | 41* | 12 | 3 | -5 | 18 | 4% | 7%
SMILES | D2 antagonist | D2 ag-1 | D2 PAM-1 | D2 ag-2 | D2 PAM-2 | D3 ag | D2 ag-3
N#C/C(=C\c1ccc(-c2ccccc2C(=O)O)o1)c1nc2ccccc2[nH]1 | -17 | 8 | 2 | -9 | 5 | 3% | -3%
Nc1nonc1-n1nnc(C(=O)N/N=C/c2ccc3c(c2)OCO3)c1-c1ccccc1 | 39* | 16 | -3 | 0 | 21 | ? | -1%
Cc1[nH]nc2c1C1(CCN(Cc3ccccc3)CC1)C(C#N)=C(N)O2 | nt | nt | -7 | 6 | nt | -1% | -7%
O=C(NCc1ccccc1C(F)(F)F)C1CC(c2cc(C(F)(F)F)cc(C(F)(F)F)c2)=NO1 (stereo not drawn) | 8 | 0 | 6 | 3 | 3 | nt | nt
Cc1ccccc1OCC(O)CN1CCN(C)CC1 (stereo not drawn) | -16 | -1 | -7 | -6 | 9 | nt | nt
CCO[C@@H]1OC(C(=O)O)=C[C@H](c2csc3ccccc23)[C@H]1CCCO | 32* | 0 | -4 | -3 | -6 | -3% | -3%
COC(=O)CCN(C(=O)C1C2CC3CC(C2)CC1C3)c1ccccn1 (stereo not drawn) | 14 | 41* | 0 | ? | -7 | 1% | ?
O=C(c1ccccc1)N1CCN(CC#Cc2ccccc2)CC1 | nt | nt | -7 | 3 | -9 | ? | 6%
CCCCC(=O)OCc1c(-c2cccc(OC)c2)ncc2ccccc12 | 25 | -1 | -3 | 1 | -4 | -8% | 2%
COc1ccc(-c2ccnc3c2c(=O)n(C)c(=O)n3C)cc1OC | nt | 1 | nt | nt | -10 | nt | nt
C/C(=N\NC(=O)c1nnn(-c2nonc2N)c1-c1ccccc1)c1ccco1 | -2 | 10 | -14 | -15 | 26 | 2% | 1%
C=CCC(=O)NC1CC(C)(C)Cc2c1cnn2-c1ccc(C)cc1 (stereo not drawn) | 14 | 72* | 0 | 4 | -20 | -8% | -5%
O=C(c1c(F)cccc1F)N1CCN(CCOc2ccccc2)CC1 | 22 | 60* | -9 | 1 | -9 | ? | 18%
CCOc1ccc(OCCC(=O)OCC(=O)N2CCN(c3ccc(OC)cc3)CC2)cc1 | -6 | -1 | 1 | -2 | 4 | nt | nt
COc1ccc(OCCN2CCN(C(=O)c3ccc(OC)cc3)CC2)cc1 | 13 | 42* | -7 | 3 | -10 | 0.45µM* | 18%
CCN(CC)CC(=O)N1CCCC(N2CCN(c3cccc(C(F)(F)F)c3)CC2)C1 (stereo not drawn) | -2 | -1 | -3 | -7 | 9 | nt | nt
CC(=O)CC(C)(C)Nc1nc2ccc([N+](=O)[O-])cc2o1 | 39* | 0 | -6 | -2 | 2 | -8% | -2%
CC(C)OC(=O)c1c(NS(=O)(=O)c2ccccc2)sc2c1CCCC2 | 26 | 1 | -1 | -2 | 3 | -11% | -5%
CCCN(CCC)CCNC(=O)CCC(=O)Nc1ccc2nc(N3CCN(C)CC3)cc(C)c2c1 | -4 | 13 | -8 | -3 | -18 | 14% | 15%
NC(=O)CC(NC(=O)c1ccc(Cl)cc1)C(=O)NCCc1ccc(S(N)(=O)=O)cc1 (stereo not drawn) | 10 | 0 | -4 | 10 | -5 | nt | nt
